What all share (assay): NCI-60 one-dose screen, 48 h (100 = growth as untreated, 0 = no growth, -100 = all killed)
What all share (settings): 10 µM unless noted

Test [1] deals with HCT-15 colon.
Test [2] has as its system HT29 colon.
The test system of test [3] is SNB-75 CNS.
The subject of test [4] is SNB-19 CNS.
Test [5] has as its system U251 CNS.
Test [6] has as its system PC-3 prostate.
The subject of test [7] is SK-MEL-5 melanoma.
For test [8], the system named is UACC-62 melanoma.
Test [9] has as its system LOX IMVI melanoma.
For test [10], the system named is SK-MEL-2 melanoma.
Test [11] relates to EKVX NSCLC.
Test [12] concerns SN12C renal.
Test [13] relates to UO-31 renal.
For test [14], the system named is TK-10 renal.
Test [15] has as its system ACHN renal.
The test system of test [16] is CAKI-1 renal.
In test [17] the test system is HL-60(TB) leukemia.
In test [18] the test system is SK-MEL-28 melanoma.
The test system of test [19] is A498 renal.
Test [20] relates to CCRF-CEM leukemia.

Where “and” joins values, the source holds several entries; their conditions need not be identical. Equal entries are not always repeated. This is part of a sample that, as a whole, favours compounds with a hit. Of some 83,000 tested, about 20% had one in any assay.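 Compound tested at a single concentration for 48 hours in 96-well plates; a percent growth value below 10 was scored as active.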 Calls of active or inactive are those of the source.

As to `O=c1[nH]c(=O)[nH]c(=O)[nH]1`, the growth is 160% (inactive) in test [1]; 115% (inactive) in [2]; 103% (inactive) in [3]; 98.1% (inactive) in test [4]; 132% (inactive) in [5]; 148% (inactive) in [6]. In addition, the growth was 107% (inactive) in test [7]; 113% (inactive) in test [8]; 129% (inactive) in test [9]; 66.7% (inactive) in test [10]; 110% (inactive) in test [11]; 120% (inactive) in test [12]. Moreover, the growth was 95.3% (inactive) in [13]; 140% (inactive) in test [14]; 161% (inactive) in [15]; 92.7% (inactive) in test [16]; 88.8% (inactive) in [17].

Take `CC(=O)Cc1ccc2c(c1)OCO2`: the growth in test [1] is 113% (inactive); in [2], 98.6% (inactive); in [3], 117% (inactive); in test [4] it was 98.8% (inactive); in [5], 103% (inactive); in [6], 106% (inactive). For the same compound, the growth in test [8] was 103% (inactive); in test [9], 100% (inactive); in test [18] it was 130% (inactive); in test [10] it was 112% (inactive); in test [11] it was 109% (inactive); in test [12], 101% (inactive). The growth in test [13] was 102% (inactive); in test [14] it was 110% (inactive); in test [15], 108% (inactive); in test [16] it was 96.9% (inactive); in [19], 116% (inactive); in test [17] it was 77.4% (inactive). For the same compound, in [20], the growth was 108% (inactive).

For `NC(=O)Oc1cc(OC(N)=O)cc(N(CCCl)CCCl)c1`, the growth in test [1] was 68.9% (inactive); in [2], 64.1% (inactive); in test [3], 49.2% (inactive); in test [4], 74.6% (inactive); in [6] it was 71.7% (inactive); in test [7] it was 73.3% (inactive). For the same compound, the growth in [8] was 46.2% (inactive); in test [9], 42.6% (inactive); in test [10], 93.2% (inactive); in test [12], 37.5% (inactive); in [13] it was 34.5% (inactive); in test [14], 103% (inactive). Moreover, the growth in test [15] was 15.7% (inactive); in test [16], -24.7% (active); in test [20], 13.4% (inactive).

`CC/C(=C(\c1ccc(OCCN2CCOCC2)cc1)c1ccc(OC(=O)Cc2ccccc2)cc1)c1ccc(Cl)cc1`: the growth is 112% (inactive) in [1]; 95.1% (inactive) in [2]; 114% (inactive) in [3]; 103% (inactive) in test [5]; 95.3% (inactive) in test [6]; 107% (inactive) in [7]. Further, the growth is 99.7% (inactive) in [8]; 99% (inactive) in [9]; 101% (inactive) in test [18]; 101% (inactive) in [10]; 109% (inactive) in test [11]; 98.6% (inactive) in test [12]. Further, the growth in test [13] was 87.9% (inactive); in test [14] it was 93% (inactive); in [15], 117% (inactive); in test [16] it was 91.9% (inactive); in test [19], 104% (inactive); in [17], 95.5% (inactive). The growth in [20] was 98.1% (inactive).

Take `N#CCC(=O)c1ccccc1`: the growth in [1] is 99.8% (inactive); in test [2] it was 110% (inactive); in test [3], 84.3% (inactive); in test [4], 111% (inactive); in test [5], 101% (inactive); in test [6], 95.2% (inactive). The growth was 104% (inactive) in [7]; 107% (inactive) in [8]; 103% (inactive) in test [9]; 114% (inactive) in [10]; 99% (inactive) in test [11]; 109% (inactive) in test [12]. Also, the growth in [13] was 79% (inactive); in test [14], 119% (inactive); in test [15] it was 106% (inactive); in [16], 101% (inactive); in test [19] it was 117% (inactive); in [17], 98.4% (inactive). The growth in test [20] was 110% (inactive).

In the case of `CCC1(NC(=O)c2cc(F)c(F)c(F)c2F)C(=O)NC(=O)N(C(C)C)C1=O` (stereo not drawn), the growth was 12.4% (inactive) in [1]; 76.6% (inactive) in test [2]; 88.4% (inactive) in test [3]; 92.7% (inactive) in test [4]; 90.6% (inactive) in test [5]; 93% (inactive) in test [6]. The growth in test [7] is 64.7% (inactive); in test [8], 48.6% (inactive); in [9], 42% (inactive); in test [10], 68.4% (inactive); in test [11], 93.1% (inactive); in test [12] it was 81.7% (inactive). The growth was 68.2% (inactive) in [13]; 123% (inactive) in test [14]; 96.6% (inactive) in test [15]; 93.6% (inactive) in test [16]; 98.2% (inactive) in [19]; -22.6% (active) in test [17]. In addition, the growth in test [20] was 87.3% (inactive).

For the compound `COc1ccc(/C=C(/C)[N+](=O)[O-])cc1OC`, the growth in [1] is -25.4% (active) and -17.4% (active); in test [2], -70.6% (active) and -16.3% (active); in test [3], 78.5% (inactive) and 53.6% (inactive); in [5], -46.5% (active) and -15.8% (active); in [6] it was 19.4% (inactive) and 47.7% (inactive); in test [7], 52.9% (inactive) and 47.9% (inactive). In addition, the growth in test [8] is 46.1% (inactive) and 23.8% (inactive); in test [9] it was -51.5% (active) and -88.8% (active); in [18] it was -50.9% (active) and 4.89% (active); in [10], 8.73% (active) and 0.617% (active); in [11], 65.6% (inactive) and 84.6% (inactive); in test [12], -1.3% (active) and 25.2% (inactive). The growth is -63.9% (active) and -93.1% (active) in test [13]; -49.9% (active) and 70.4% (inactive) in [14]; -1.7% (active) and -73% (active) in test [15]; -6.27% (active) and -71.9% (active) in [16]; 112% (inactive) and 97.9% (inactive) in [19]; -14.7% (active) and -26% (active) in [17]. The growth in test [20] is 0.7% (active) and 20.8% (inactive).

Regarding `C[N+]12CCC34C5=CC(=O)C(=O)C=C5[N+]5(C)C(=O)CC6OCC=C(C1)C(CC32)C6C45` (stereo not drawn), the growth in [1] was 103% (inactive); in test [2], 104% (inactive); in test [3], 109% (inactive); in test [4], 104% (inactive); in test [5], 104% (inactive); in test [6] it was 106% (inactive). Besides, the growth was 97.5% (inactive) in [7]; 106% (inactive) in test [8]; 118% (inactive) in test [9]; 120% (inactive) in test [10]; 105% (inactive) in test [12]; 116% (inactive) in [14]. Further, the growth was 101% (inactive) in test [15], 116% (inactive) in [16], 126% (inactive) in test [19] and 84.2% (inactive) in test [17].

Values taken from PubChem BioAssay (NCI).
